In PubChem BioAssay (EPA / NIEHS):
Results filed as inconclusive are left out. Activity calls are given as the source filed them. The calls were made as follows, unless noted: active = hit-call score of the fitted dose curve at least 0.9, where 1 is the maximum; inconclusive = response in the unintended direction; inactive = score below 0.9.

What was measured:
[1] = TOX21_p53_BLA_p2_viability: Viability Assessment in the Tox21 HCT-116 p53 Agonism Beta-lactamase Assay, Phase 2 (AID 2283591);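 also: compound exposure lasted 16 h at 37 °C; actives lower the ATP signal meaning cytotoxicity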
How it was run: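 HCT116 p53-bla cells, 4000/well, dosed after 5 h plating (217-fold dilution of DMSO stocks) and incubated 16 h at 37C. Viability taken as cellular ATP by CellTiter-Glo luminescence after 30 min RT; signal loss marks cytotoxicity.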

[2] = biological target: Cellular tumor antigen p53 (Homo sapiens) (UniProt P04637); assay: TOX21_p53_BLA_p2_ratio: Tox21 HCT-116 p53 Agonism Beta-lactamase Assay, Ratio, Phase 2 (AID 2283592)
How it was run: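 Human colon HCT116 cells with an inducible p53 beta-lactamase reporter are exposed to test chemicals for 16 h at 37C. Reporter induction is read as the 460/530 nm emission ratio after CCF4-AM loading, normalized to DMSO.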

[3] = TOX21_p53_BLA_p3_viability: Viability Assessment in the Tox21 HCT-116 p53 Agonism Beta-lactamase Assay, Phase 3 (AID 2283593);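 also: cells exposed to compound for 16 h before reading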
How it was run: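 HCT116 cells, 4000/well, dosed 5 h after plating by pin transfer (217-fold dilution from DMSO stock) and incubated 16 h at 37C, 5% CO2. Viability read as ATP luminescence with CellTiter-Glo after 30 min at room temperature.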

[4] = biological target: Cellular tumor antigen p53 (Homo sapiens) (UniProt P04637); assay: TOX21_p53_BLA_p3_ratio: Tox21 HCT-116 p53 Agonism Beta-lactamase Assay, Ratio, Phase 3 (AID 2283596)
How it was run: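 HCT116 p53-bla cells (4000/well) given compound in DMSO (217-fold dilution) after 5 h, incubated 16 h at 37C. CCF4-AM substrate 2 h at room temperature; 460/530 nm emission ratio, gain fitted against DMSO.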

[5] = biological target: Cellular tumor antigen p53 (Homo sapiens) (UniProt P04637); assay: TOX21_p53_BLA_p5_ratio: Tox21 HCT-116 p53 Agonism Beta-lactamase Assay, Ratio, Phase 5 (AID 2283599)
How it was run: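 HCT-116 p53-bla cells (4000/well) plated 5 h, dosed with compound (217-fold DMSO dilution) for 16 h at 37 C; CCF4-AM substrate 2 h at room temperature. Activity is the 460/530 nm emission ratio (405 nm excitation), fitted in gain-of-signal direction versus DMSO.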

[6] = TOX21_p53_BLA_p4_viability: Viability Assessment in the Tox21 HCT-116 p53 Agonism Beta-lactamase Assay, Phase 4 (AID 2283597);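 also: hits lower the luminescence signal meaning cytotoxicity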
How it was run: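 Luminescent ATP readout (CellTiter-Glo, 30 min, room temperature) in the same wells as the p53 bla ratio. HCT116 cells were treated for 16 h at 37C with DMSO-dissolved compounds.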

[7] = TOX21_p53_BLA_p5_viability: Viability Assessment in the Tox21 HCT-116 p53 Agonism Beta-lactamase Assay, Phase 5 (AID 2283600)
How it was run: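 Seeded cells (4000/well) settle 5 h before compound addition. Plates then incubate 16 h at 37C, receive FRET substrate for 2 h, and finally CellTiter-Glo, with luminescence measured after a 30 min room-temperature incubation.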

[8] = biological target: Cellular tumor antigen p53 (Homo sapiens) (UniProt P04637); assay: TOX21_p53_BLA_p4_ratio: Tox21 HCT-116 p53 Agonism Beta-lactamase Assay, Ratio, Phase 4 (AID 2283601)
How it was run: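 HCT-116 p53 beta-lactamase reporter cells (4000/well) preincubated 5 h, then compound (217-fold dilution of DMSO stock) for 16 h at 37C. CCF4-AM substrate added 2 h at room temperature; 460/530 nm emission ratio fitted upward versus DMSO.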

[9] = CCTE_Harrill_HTTr_Viability_MCF7: CCTE's 6-hour Cell Viability Assessment for the High-Throughput Transcriptomics (HTTr) Platform, in MCF-7 cells cultured in DMEM + 10% fetal bovine serum, Harrill Lab (AID 2284010; active = hit-call score of the fitted dose curve at least 0.9, where 1 is the maximum; inactive = score below 0.9)
How it was run: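 Membrane integrity was scored by high-content imaging of propidium iodide dye exclusion after a 6 h exposure across an eight-point dilution series. Data were fitted bidirectionally relative to DMSO as negative control and baseline.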

[10] = CCTE_Harrill_HTTr_Apoptosis_MCF7: CCTE's 6-hour Apoptosis Assessment for the High-Throughput Transcriptomics (HTTr) Platform, in MCF-7 cells cultured in DMEM + 10% fetal bovine serum, Harrill Lab (AID 2284011; active = hit-call score of the fitted dose curve at least 0.9, where 1 is the maximum; inactive = score below 0.9)
How it was run: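 Apoptosis in MCF-7 cells grown in DMEM with 10% fetal bovine serum was scored after a six hour exposure by high content imaging of caspase-3/7 activation (CellEvent Caspase 3/7 Green), with DMSO serving as negative control and baseline.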

Measured: outcome

Cellular tumor antigen p53 (Homo sapiens), sequence (P04637 whole entry, looked up): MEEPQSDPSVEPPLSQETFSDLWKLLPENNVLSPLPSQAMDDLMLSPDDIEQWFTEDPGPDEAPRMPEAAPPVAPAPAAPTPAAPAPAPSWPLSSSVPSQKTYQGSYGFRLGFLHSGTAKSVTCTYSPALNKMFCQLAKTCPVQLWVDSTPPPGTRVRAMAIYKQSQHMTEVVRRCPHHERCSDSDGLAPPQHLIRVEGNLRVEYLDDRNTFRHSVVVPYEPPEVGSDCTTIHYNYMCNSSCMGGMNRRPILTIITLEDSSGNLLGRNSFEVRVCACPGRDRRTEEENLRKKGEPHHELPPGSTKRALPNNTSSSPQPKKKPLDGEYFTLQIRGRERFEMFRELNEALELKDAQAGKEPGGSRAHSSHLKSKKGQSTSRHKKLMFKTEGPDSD

CC(C)(c1ccc(Oc2ccc3c(c2)C(=O)OC3=O)cc1)c1ccc(Oc2ccc3c(c2)C(=O)OC3=O)cc1
inactive: [1] | [2] | [3] | [4] | [5]

CO[C@@H]1[C@H](OC(=O)/C=C/C=C/C=C/C=C/C(=O)O)CC[C@]2(CO2)[C@H]1[C@@]1(C)O[C@@H]1CC=C(C)C
not listed: [5]
inactive: all other assays above
